{"source": "PubChem BioAssay AID588847", "about": "(Broad Institute, 2011)", "note": "Potency and affinity values are given separately. Activity calls are given as the source filed them.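 The calls were made as follows: active = compounds lowering luciferase light with a fitted half-maximal dose at most twice the top tested dose; inconclusive = flat fit inhibiting 30 to 70%, or unreliable fit; inactive = the rest.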", "data": [{"target": "Luciferin 4-monooxygenase (Photuris pensylvanica) (UniProt Q27757)", "sequence (Q27757 whole entry, looked up)": "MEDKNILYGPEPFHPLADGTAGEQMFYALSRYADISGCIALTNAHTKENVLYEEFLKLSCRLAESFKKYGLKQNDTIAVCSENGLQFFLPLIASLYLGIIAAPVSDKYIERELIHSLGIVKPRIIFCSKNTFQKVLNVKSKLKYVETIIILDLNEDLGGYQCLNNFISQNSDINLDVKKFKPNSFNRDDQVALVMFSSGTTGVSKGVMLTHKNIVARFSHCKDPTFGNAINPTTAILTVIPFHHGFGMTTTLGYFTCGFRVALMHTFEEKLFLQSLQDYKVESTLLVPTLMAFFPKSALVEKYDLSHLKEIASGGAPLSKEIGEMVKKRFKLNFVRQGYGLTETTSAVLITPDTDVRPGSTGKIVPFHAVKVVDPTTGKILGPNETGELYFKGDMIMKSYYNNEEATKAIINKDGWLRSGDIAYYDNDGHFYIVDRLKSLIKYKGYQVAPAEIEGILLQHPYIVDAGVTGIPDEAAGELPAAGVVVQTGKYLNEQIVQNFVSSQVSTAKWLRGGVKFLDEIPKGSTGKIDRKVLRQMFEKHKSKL", "assay": "inhibition of Cell Titer Glo luciferase signal – biochemical, luminescence, cherry-picks, counter-screen for HSF-1 reporter inhibitor project, dose response (AID 588847)", "conditions": "ATP; series mostly up to 26 µM", "values": [{"compound": "COc1cc([C@@H]2c3cc4c(cc3[C@H](O)[C@H]3COC(=O)[C@H]23)OCO4)cc(OC)c1OC", "outcome": "inactive"}, {"compound": "O=[N+]([O-])c1nn(-c2ccc3c(c2)OCCO3)n(O)c1=Nc1ccccc1", "outcome": "inactive"}, {"compound": "COC(=O)c1ccccc1NC(=O)c1ccc(-c2ccc(Br)cc2)o1", "outcome": "inactive"}, {"compound": "Cc1nc(SCC(=O)Nc2nc3ccccc3s2)c(C#N)c(C)c1C", "outcome": "inactive"}, {"compound": "CC(=O)[C@@]1(O)C(C)CC2C3C=C(C)C4=Cc5c(cnn5-c5ccccc5)C[C@]4(C)C3C(O)C[C@@]21C", "note": "(stereo partly drawn)", "outcome": "inactive"}, {"compound": "CC(=O)OCC(=O)[C@@]12OC(C)(C)O[C@@H]1CC1C3C[C@H](F)C4=CC(=O)C=CC4(C)[C@@]3(F)C(O)CC12C", "note": "(stereo partly drawn)", "outcome": "inactive"}, {"compound": "Cc1ccc(C(=O)Nc2sc(C)c(-c3ccccc3)c2C(N)=O)cc1[N+](=O)[O-]", "outcome": "inactive"}, {"compound": "O=C(Nc1ccc(F)cc1F)c1cc2nc3c(c(C(F)(F)F)n2n1)CCCC3", "outcome": "inactive"}]}]}
